Results published in article PMC7862700, “An all-to-all approach to the identification of sequence-specific readers for epigenetic DNA modifications on cytosine”.

Tests used:
Test in all cases: DAPPL (digital affinity profiling via proximity ligation, sequencing); 10 mM Tris-HCl pH 7.5, 50 mM NaCl, 1 mM DTT, 4% glycerol, room temperature, 30 min; GST-TFs on glutathione beads, 16-mer random dsDNA library, 0.1% formaldehyde crosslink after washing; high values mean tight binding
[1] = target: T1, FEV (Homo sapiens, UniProt Q99581 1-238); conditions: protein: recombinant; tags: N-terminal GST; dsDNA, one strand shown
T1 sequence: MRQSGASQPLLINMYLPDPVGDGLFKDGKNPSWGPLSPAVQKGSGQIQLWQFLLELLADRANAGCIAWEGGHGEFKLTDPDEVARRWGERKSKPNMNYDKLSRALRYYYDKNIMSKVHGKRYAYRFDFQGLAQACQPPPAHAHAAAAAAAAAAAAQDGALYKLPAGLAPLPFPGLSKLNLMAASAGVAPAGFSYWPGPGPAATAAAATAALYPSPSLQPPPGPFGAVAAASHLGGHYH
How it was run: (§1)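 Binding signal is each hexamer's read frequency for a factor divided by its frequency in the tag-only sample. The factors were GST-fused human transcription factors from yeast, captured on glutathione beads, DNA-barcoded and pooled with that sample. Pools were incubated with 200 nmole of a random double-stranded 16-mer DNA library in Tris/NaCl/DTT/glycerol buffer at room temperature for 30 min, then washed, crosslinked with 0.1% formaldehyde, proximity-ligated with BsaI/T4 ligase (1 h, 37 °C), PCR-amplified and sequenced on an Illumina NextSeq500.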

[2] = target: ETV5 (Homo sapiens, UniProt P41161 1-510); conditions: protein: recombinant; tags: N-terminal GST; dsDNA, one strand shown
How it was run: as §1

[3] = target: HSF1 (Homo sapiens, UniProt Q00613 1-529); conditions: protein: recombinant; tags: N-terminal GST; chain copies: 3; dsDNA, one strand shown
How it was run: as §1

[4] = target: T2, SPIC (Homo sapiens, UniProt Q8N5J4 1-248); conditions: protein: recombinant; tags: N-terminal GST; dsDNA, one strand shown
T2 sequence: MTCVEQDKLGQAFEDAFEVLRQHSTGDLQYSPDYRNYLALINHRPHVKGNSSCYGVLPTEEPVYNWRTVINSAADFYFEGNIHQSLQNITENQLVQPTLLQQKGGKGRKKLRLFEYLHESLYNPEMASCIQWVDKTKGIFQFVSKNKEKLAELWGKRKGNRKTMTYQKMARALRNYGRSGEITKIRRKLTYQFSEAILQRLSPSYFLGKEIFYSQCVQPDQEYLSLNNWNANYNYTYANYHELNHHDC
How it was run: as §1

[5] = target: ELF4 (Homo sapiens, UniProt Q99607 1-663); conditions: protein: recombinant; tags: N-terminal GST; dsDNA, one strand shown
How it was run: as §1

[6] = target: T3, ELK4 (Homo sapiens, UniProt P28324-2 1-405); conditions: protein: recombinant; tags: N-terminal GST; dsDNA, one strand shown
T3 sequence: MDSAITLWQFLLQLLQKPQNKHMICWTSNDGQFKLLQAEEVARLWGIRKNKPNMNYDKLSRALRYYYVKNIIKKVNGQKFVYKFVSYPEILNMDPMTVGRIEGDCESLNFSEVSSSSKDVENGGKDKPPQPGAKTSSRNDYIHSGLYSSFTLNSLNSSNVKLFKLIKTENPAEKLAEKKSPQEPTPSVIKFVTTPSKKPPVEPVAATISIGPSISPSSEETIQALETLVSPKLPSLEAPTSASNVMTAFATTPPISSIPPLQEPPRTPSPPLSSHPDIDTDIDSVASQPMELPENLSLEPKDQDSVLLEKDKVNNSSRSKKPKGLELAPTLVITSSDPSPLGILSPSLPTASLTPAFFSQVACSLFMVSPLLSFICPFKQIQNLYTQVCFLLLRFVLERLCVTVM
How it was run: as §1

[7] = target: T4, ETV2 (Homo sapiens, UniProt O00321 1-342); conditions: protein: recombinant; tags: N-terminal GST; dsDNA, one strand shown
T4 sequence: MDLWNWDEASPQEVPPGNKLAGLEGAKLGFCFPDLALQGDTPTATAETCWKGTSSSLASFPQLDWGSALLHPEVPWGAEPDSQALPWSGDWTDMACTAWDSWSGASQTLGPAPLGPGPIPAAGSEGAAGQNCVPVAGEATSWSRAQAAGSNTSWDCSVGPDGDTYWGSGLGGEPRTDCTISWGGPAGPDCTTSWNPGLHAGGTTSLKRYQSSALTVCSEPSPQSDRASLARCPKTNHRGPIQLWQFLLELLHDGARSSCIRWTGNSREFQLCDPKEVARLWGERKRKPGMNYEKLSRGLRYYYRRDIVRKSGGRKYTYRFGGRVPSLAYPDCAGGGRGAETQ
How it was run: as §1

[8] = target: T5, ELF3 (Homo sapiens, UniProt P78545 1-371); conditions: protein: recombinant; tags: N-terminal GST; dsDNA, one strand shown
T5 sequence: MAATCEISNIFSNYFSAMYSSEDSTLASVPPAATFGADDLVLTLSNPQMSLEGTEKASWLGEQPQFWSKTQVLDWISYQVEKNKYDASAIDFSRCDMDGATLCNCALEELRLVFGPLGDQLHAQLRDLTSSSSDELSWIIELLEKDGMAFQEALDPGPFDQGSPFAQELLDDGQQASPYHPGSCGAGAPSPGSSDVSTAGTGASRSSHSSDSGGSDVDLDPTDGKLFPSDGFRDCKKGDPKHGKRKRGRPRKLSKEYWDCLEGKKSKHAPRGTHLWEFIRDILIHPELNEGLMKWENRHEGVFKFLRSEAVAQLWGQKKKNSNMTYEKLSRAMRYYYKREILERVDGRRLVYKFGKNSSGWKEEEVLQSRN
How it was run: as §1

[9] = target: CRX (Homo sapiens, UniProt O43186 1-299); conditions: protein: recombinant; tags: N-terminal GST; dsDNA, one strand shown
How it was run: as §1

ELF4, sequence (Q99607 whole entry): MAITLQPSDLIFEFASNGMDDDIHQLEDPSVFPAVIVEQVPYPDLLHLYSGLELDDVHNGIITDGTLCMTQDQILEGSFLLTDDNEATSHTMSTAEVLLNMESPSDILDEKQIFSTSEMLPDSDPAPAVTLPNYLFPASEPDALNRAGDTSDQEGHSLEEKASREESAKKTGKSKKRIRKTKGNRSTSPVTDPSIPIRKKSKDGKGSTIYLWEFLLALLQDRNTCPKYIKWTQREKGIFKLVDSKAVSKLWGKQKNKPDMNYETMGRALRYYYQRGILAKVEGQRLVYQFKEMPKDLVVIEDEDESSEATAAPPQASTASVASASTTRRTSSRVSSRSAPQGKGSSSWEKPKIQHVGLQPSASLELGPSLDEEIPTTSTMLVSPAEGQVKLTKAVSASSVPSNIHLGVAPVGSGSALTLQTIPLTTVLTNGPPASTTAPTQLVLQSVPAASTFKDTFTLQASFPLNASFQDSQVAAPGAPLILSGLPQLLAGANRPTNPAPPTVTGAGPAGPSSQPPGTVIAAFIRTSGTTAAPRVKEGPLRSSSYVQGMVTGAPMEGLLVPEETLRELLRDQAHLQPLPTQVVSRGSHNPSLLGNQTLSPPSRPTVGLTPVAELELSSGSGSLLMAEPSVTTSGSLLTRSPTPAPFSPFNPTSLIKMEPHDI
CRX, sequence (O43186 whole entry): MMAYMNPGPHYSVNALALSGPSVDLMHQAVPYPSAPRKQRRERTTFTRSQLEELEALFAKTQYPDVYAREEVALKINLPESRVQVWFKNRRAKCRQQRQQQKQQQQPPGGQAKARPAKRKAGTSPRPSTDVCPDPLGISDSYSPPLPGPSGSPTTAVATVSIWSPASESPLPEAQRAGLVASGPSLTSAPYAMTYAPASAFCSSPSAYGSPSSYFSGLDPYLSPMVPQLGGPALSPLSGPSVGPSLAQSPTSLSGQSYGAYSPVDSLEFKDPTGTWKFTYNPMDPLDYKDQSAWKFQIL
ETV5, sequence (P41161 whole entry): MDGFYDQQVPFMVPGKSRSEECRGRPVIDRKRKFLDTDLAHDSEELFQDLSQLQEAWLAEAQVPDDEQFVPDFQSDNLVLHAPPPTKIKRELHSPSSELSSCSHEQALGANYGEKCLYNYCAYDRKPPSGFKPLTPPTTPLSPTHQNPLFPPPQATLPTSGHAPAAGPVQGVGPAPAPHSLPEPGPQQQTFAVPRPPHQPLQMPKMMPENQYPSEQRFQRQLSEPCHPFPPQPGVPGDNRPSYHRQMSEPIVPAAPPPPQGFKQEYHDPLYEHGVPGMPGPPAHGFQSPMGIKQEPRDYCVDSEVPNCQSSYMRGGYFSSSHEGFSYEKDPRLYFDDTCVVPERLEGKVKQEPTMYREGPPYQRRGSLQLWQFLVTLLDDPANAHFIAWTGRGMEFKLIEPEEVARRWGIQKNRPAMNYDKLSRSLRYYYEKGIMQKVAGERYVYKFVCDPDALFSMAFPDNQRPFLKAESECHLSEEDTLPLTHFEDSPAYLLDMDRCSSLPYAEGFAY
HSF1, sequence (Q00613 whole entry): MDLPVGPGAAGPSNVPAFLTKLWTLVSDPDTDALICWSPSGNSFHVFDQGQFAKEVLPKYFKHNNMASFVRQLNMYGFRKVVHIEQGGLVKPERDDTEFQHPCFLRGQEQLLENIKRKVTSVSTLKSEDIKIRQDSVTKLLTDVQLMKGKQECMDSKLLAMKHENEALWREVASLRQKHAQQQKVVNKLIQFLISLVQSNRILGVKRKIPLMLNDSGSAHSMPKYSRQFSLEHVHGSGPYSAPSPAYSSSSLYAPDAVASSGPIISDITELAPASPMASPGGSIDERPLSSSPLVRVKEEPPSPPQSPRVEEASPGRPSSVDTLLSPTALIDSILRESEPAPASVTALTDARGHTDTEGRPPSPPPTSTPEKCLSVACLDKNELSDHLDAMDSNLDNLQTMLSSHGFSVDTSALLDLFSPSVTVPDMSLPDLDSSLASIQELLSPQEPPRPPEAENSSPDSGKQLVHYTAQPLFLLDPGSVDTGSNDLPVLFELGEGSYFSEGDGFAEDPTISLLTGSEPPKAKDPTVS

**Q.** For CACATT, which binding signal [1] is on record?
**A.** 1.18 fold enrichment (6-mer frequency, TF over GST control)

**Q.** And the binding signal [2]?
**A.** 1.19 fold enrichment (6-mer frequency, TF over GST control)

**Q.** And the binding signal [3]?
**A.** 1.14 fold enrichment (6-mer frequency, TF over GST control)

**Q.** What about the binding signal [4] of the same sequence?
**A.** 1.26 fold enrichment (6-mer frequency, TF over GST control)

**Q.** What about the binding signal [5] of the same sequence?
**A.** 1.16 fold enrichment (6-mer frequency, TF over GST control)

**Q.** What about the binding signal [6] of the same sequence?
**A.** 1.13 fold enrichment (6-mer frequency, TF over GST control)

**Q.** And the binding signal [7]?
**A.** 1.28 fold enrichment (6-mer frequency, TF over GST control)

**Q.** And the binding signal [8]?
**A.** 1.43 fold enrichment (6-mer frequency, TF over GST control)

**Q.** What about the binding signal [9] of the same sequence?
**A.** 1.06 fold enrichment (6-mer frequency, TF over GST control)
